The results in this text go back to PubChem BioAssay AID504339 (National Center for Advancing Translational Sciences (NCATS), 2011).

Among all 390,000 compounds or so, about 17,000 (4.4%) were called active. Another 8% or so got no clear call; they are omitted. The call rests on the fitted dose curve; in most records, active means well fitted inhibition curve with a large enough effect; inconclusive means small, poorly fitted or top-dose-only effect; inactive means no such curve, though single readings can be large or run the other way. The list comes from a sample in which actives are over-represented; it also holds similar structures and randomly drawn compounds.
On the % scale 0 is the no-effect control and ±100 the full control effect; potency means the concentration at half of the fitted maximal effect.

For the experiment, the target named is Lysine-specific demethylase 4A (Homo sapiens) (UniProt O75164). Kind of experiment: qHTS Assay for Inhibitors of JMJD2A-Tudor Domain. Further: nearly all actives have a fitted effect of over 50% in size. As to conditions: AlphaScreen JMJD2A-Tudor / H3K4me3 peptide binding; series mostly up to 114 µM; activity change, negative = inhibition: at the top concentration. The source says: JMJD2A is a jumonji-domain-containing lysine demethylase that uses Fe(II) together with 2-OG to effect oxidative demethylation of histones. Methylation is one of many […] modification that affect epigenetic transcription. […] It is proposed that the functions of JmjD2A binding to the histones, is to maintain marks after they are installed and to spread the modifications by […], establishing a self-propagating cycle for rapid methylation over a large area of chromatin. […] Thus, small molecule targeting of the JMJD2A-tudor domain interaction with its target methylhistone mark is expected to enable sophisticated experiments probing the fine regulatory pathways leading to selective demethylation of a given methyllysine locus based on the methylation state of adjacent histone marks. A quantitative high throughput AlphaScreen has been developed to identify small molecule inhibitors based on a protocol published by NCGC and SGC [4].
Chain of Lysine-specific demethylase 4A (Homo sapiens) (O75164 whole entry, looked up, the tested form may be a part): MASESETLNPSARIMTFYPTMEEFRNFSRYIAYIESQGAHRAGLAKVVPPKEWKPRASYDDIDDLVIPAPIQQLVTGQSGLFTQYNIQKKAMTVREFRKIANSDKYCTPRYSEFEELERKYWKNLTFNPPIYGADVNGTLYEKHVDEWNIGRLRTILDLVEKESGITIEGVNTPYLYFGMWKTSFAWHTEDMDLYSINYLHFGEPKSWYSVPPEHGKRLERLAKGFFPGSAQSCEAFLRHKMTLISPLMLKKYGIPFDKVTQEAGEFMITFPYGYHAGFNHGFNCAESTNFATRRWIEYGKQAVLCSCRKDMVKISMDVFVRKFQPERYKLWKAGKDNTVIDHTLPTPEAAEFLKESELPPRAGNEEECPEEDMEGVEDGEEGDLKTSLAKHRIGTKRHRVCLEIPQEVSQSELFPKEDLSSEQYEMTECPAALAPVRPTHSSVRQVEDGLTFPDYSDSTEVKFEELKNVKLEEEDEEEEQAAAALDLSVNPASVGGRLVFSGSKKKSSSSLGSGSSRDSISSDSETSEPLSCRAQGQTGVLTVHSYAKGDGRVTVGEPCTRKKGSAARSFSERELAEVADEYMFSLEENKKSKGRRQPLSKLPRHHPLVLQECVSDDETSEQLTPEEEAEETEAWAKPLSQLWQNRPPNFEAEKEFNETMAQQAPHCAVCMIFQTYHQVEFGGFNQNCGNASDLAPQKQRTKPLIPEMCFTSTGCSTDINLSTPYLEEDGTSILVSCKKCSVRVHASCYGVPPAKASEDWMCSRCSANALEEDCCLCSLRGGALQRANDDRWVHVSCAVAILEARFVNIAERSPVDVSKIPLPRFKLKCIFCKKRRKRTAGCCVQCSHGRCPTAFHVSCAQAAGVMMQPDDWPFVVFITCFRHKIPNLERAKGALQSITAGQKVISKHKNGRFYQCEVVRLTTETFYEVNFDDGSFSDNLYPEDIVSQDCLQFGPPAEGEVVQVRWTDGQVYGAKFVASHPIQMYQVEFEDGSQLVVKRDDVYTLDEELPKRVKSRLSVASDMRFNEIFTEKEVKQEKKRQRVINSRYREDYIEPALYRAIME
Although AlphaScreen has significant advantages with its utility in a variety of epigenetic target assays, the primary screening data provided in this deposition should be used with caution due to the prevalence of screening artifacts. The top compound concentration tested was high (>100uM) in this assay, which increases number of actives and potential artifacts. An AlphaScreen counterscreen is highly recommended to be run against any putative actives to eliminate non-specific artifacts. Alternatively, one can use other AlphaScreen assays in PubChem to filter out promiscuous hits.
[1] Lee, J. et al. Distinct binding modes specify the recognition of methylated histone H3K4 and H4K20 by JMJD2A-tudor. Nat Struct Mol Biol. 15(1); 109-11. 2008. PMID: 18084306
[2] Yasgar, et al. Compound Management for Quantitative High-Throughput Screening. JALA. 2008 Apr;13(2):79-89. PMID: 18496600
[3] Inglese, et al. Quantitative high-throughput screening: a titration-based approach that efficiently identifies biological activities in large chemical libraries. Proc Natl Acad Sci. 1;103(31):11473-8. 2006. PMID: 16864780
[4] Quinn et al. A homogeneous method for investigation of methyl-dependent protein-protein interactions in epigenetics. Nucleic Acids Res., 38(2):e11. 2010. PMID: […]
[5] Baell,Holloway. New substructure filters for removal of pan assay interference compounds (PAINS) from screening libraries and for their exclusion in bioassays. J Med Chem. 53(7):2719-40. 2010. PMID: 20131845
NIH Molecular Libraries Probe Production Network [MLPCN]
NIH Chemical Genomics Center [NCGC]
Structural Genomics Consortium (SGC)
To each well of a 1,536w plate, 2ul of JMJD2A-Tudor (final 100nM) and 1ul biotinylated histone peptide methylated at Lys4 [b-H3(1-18)K4me3] (final 50nM) were added in 1x PBS buffer, pH 7.4, containing 0.01% Tween-20, using a nanoliter dispenser. Formation of a protein-peptide complex proceeded at room temperature for 30 min. A Kalypsys pin-tool transferred 23nl of library compound solution in DMSO to each well. Following a 30 min incubation of the protein-peptide complex with compounds at room temperature, a mixture of 40 µg/mL each streptavidin-coated donor and nickel chelate acceptor AlphaScreen beads (final 10 µg/mL) was added in a 1ul dispense for a final volume of 4ul, followed by a brief centrifugation (1000 rpm, 1 min). Plates were incubated protected from the light for 20 min at room temperature. Microplates were then read on an EnVision multilabel plate reader using the 1,536 plate HTS AlphaScreen aperture (excitation time 80 ms, measurement time 240 ms).
Turning to `CCOc1ccc(Nc2c(S(=O)(=O)c3ccccc3)cnc3ccccc23)cc1`, the “activity change, negative = inhibition” value is -23.3% (inactive).
Still for that read-out and setting: next, `COc1ccc(CN2CCCC(N3CCc4ccccc4C3)C2)c(O)c1` (stereo not given): -25.6% (inactive); `Cc1ccc(NC(=O)c2ccc(CN3CC(=O)N4CCCCC4C3=O)cc2)c(Cl)c1` (stereo not given): -13.5% (inactive); `Cc1ccc(CSc2nc3ccsc3c(=O)n2CCC(C)C)cc1`: 49% (inactive).
Same read-out and setting: with `c1ccc(C2CNCc3c2ccc2ccccc32)cc1` (stereo not given) the figure was -26.7% (inactive).
As to `O=C(NNC(=O)c1ccc(-c2ccccc2)cc1)Nc1ccccc1`, the “activity change, negative = inhibition” value is -2.1% (inactive).
On to `COc1cccc(CNCc2ccc3c(c2)OCO3)c1`, for which the Potency is 1.78 µM (active).
As for `CC(CN1CCC(n2nccc2NC(=O)C2CCCC2)CC1)c1ccccc1` (stereo not given), the “activity change, negative = inhibition” value was -9.49% (inactive).
The same measure, in the same setting: next, `O=C1CCCCN1CCCC(=O)N1CCCC(Nc2ccc(F)cc2)C1` (stereo not given): -26.6% (inactive); `CCC(C(=O)Nc1cccc(-c2nc3cccnc3s2)c1C)c1ccccc1` (stereo not given): -18.5% (inactive).
For `Cc1ccc(NC(=O)c2nc(S(=O)(=O)Cc3cccc(C)c3)ncc2Cl)cc1`, the “activity change, negative = inhibition” value was -31.4% (inactive).
Still for that read-out and setting: with `O=C(NCCCN1CCOCC1)c1ccc2c(c1)N(Cc1cccc(F)c1)C(=O)c1ccccc1S2` the figure was 0.389% (inactive).
Turning to `O=C1CC(Sc2ncn[nH]2)C(=O)N1c1ccccc1` (stereo not given), the Potency is 39.8 µM (active).
For `O=C(Nc1nnc(Cc2ccccc2)s1)c1cnccn1`, the Potency was 50.1 µM (active).
On to `Cc1cccc(C2c3[nH]c4ccccc4c3CCN2C(=O)c2cc(-c3cccn3C)n[nH]2)n1` (stereo not given), for which the Potency is 56.2 µM (active).
Same read-out and setting: with `CN(C)CCOc1cccc(Br)c1` the figure was 3.55 µM (active).
On to `O=C(CSc1nc2nccnc2c(=O)n1CCc1c[nH]c2ccccc12)Nc1ccccc1F`, for which the “activity change, negative = inhibition” value is -7.57% (inactive).
Same read-out and setting: next, `CCOC(=O)N1CCc2c(sc3c2c(=O)n(Cc2ccccc2)c(=O)n3CC(=O)Nc2cccc(C)c2)C1`: -3.97% (inactive).
The same measure, in the same setting: with `COc1ccccc1CNCc1cccs1` the figure was -8.7% (inactive); with `CCOC(=O)c1ccc(NC(=O)Cn2c(=O)cc(C)c3c(C)nn(-c4cccc(F)c4)c32)cc1`, -6.67% (inactive).
Same read-out and setting: with `Cc1ccc(Cl)cc1N(C)C(=O)Cn1nc(Cc2cccnc2)c2ccccc2c1=O` the figure was -28.5% (inactive).
As to `CN(C(=O)c1ccccn1)c1nnc(-c2ccccn2)s1`, the “activity change, negative = inhibition” value was -13.5% (inactive).
Take `N#Cc1c(-c2ccc(Cl)cc2)c2c([nH]c1=S)CCCC2`: the “activity change, negative = inhibition” value is -20.6% (inactive).
The same measure, in the same setting: next, `Cc1ccc(C)n1-c1nnc(N2CCC(C(=O)NCc3ccc(F)cc3)CC2)s1`: -19.5% (inactive); `CCCNc1ncnc2c1c(-c1ccccc1)cn2-c1ccc(OCC)cc1`: -30% (inactive).
`CN1CCN(CCCNC(=O)c2ccc(/C=C3\Oc4ccccc4N(Cc4ccc(Cl)cc4)C3=O)cc2)CC1`: the “activity change, negative = inhibition” value is -1.17% (inactive).
Still for that read-out and setting: next, `N#C/C(=C/c1cccc([N+](=O)[O-])c1)c1nnc2n1CCCCC2`: -10.6% (inactive); `OCCNc1nc2ccccc2n1-c1ncnc2sc3c(c12)CCC3`: -15.2% (inactive).
Still for that read-out and setting: next, `Cc1ccc(-c2cc(C(F)(F)F)c(C#N)c(SCC(=O)Nc3ccccc3)n2)cc1`: 1.72% (inactive).
The same measure, in the same setting: next, `COc1ccc(-c2ccc(OC)c(C3C4C=CCC(C)C4C(=O)N3Cc3ccccc3)c2)cc1C` (stereo not given): -22.1% (inactive).
`C#CCOCCOCCOCCNc1nc(N2CCN(C(=O)[C@H](Cc3ccc(O)cc3)n3cc(C(N)CC(C)C)nn3)CC2)nc(N2CCN(C(=O)[C@H](CCC(=O)O)n3cc(C(N)[C@H](C)CC)nn3)CC2)n1` (stereo not given in full): the Potency is 44.7 µM (active).
Take `CCOc1ccc(NC(=O)C2CCN(S(=O)(=O)c3cc(-c4noc(C)n4)ccc3C)CC2)cc1`: the “activity change, negative = inhibition” value is -2.67% (inactive).
Take `CC(C)CC(=O)N1CCN(Cc2cccc(Cl)c2)CC1`: the Potency is 44.7 µM (active).
Regarding `O=C(NCCN1CCOCC1)Nc1cccc(Cl)c1`, the “activity change, negative = inhibition” value is 4.56% (inactive).
Still for that read-out and setting: next, `COc1cc(C2C(C(=O)c3cccs3)=C(O)C(=O)N2CCN2CCOCC2)ccc1OCCC(C)C` (stereo not given): -16.8% (inactive); `COC(=O)c1sc2ncccc2c1-n1c(C)ccc1C`: -14.4% (inactive).
In the case of `CCc1cc(-c2n[nH]c(=S)n2CC(C)C)cs1`, the Potency was 28.2 µM (active).
Take `CCn1c(CNS(=O)(=O)c2ccc(Cl)cc2)n[nH]c1=S`: the Potency was 10 µM (active).
As to `O=S(=O)(NCCc1nnc2ccc(SCc3ccc(Cl)cc3Cl)nn12)c1ccccc1`, the “activity change, negative = inhibition” value was -28.2% (inactive).
On the same count and under the same terms, with `CCOc1ccccc1NC(=O)CN1CCN(S(=O)(=O)c2ccc(Br)cc2)CC1` the figure was -5.5% (inactive); with `O=C(CN1C(=O)c2cccc3cccc(c23)C1=O)N1CCCCC1`, -7.05% (inactive); with `Fc1ccc(CSc2nc(NCc3ccccc3)c3ccccc3n2)cc1`, 23.7% (inactive).
Same read-out and setting: with `CN(Cc1ccccc1)C(=O)CCS(=O)(=O)c1cc(Br)cc2c1N(C(=O)C1CC1)CC2` the figure was -17.8% (inactive); with `COC(=O)c1c(NC(=O)C(=O)N2CCCCC2)sc2c1CC(C)(C)OC2`, -1.38% (inactive); with `O=C(Cc1ccccc1)N/N=C/c1ccc(Cl)cc1Cl`, -6.47% (inactive).
The same measure, in the same setting: next, `O=S(=O)(c1ccccc1)c1nc(-c2ccc(Cl)cc2Cl)oc1N1CCCCC1`: -30.6% (inactive).
In the case of `CC1CCc2noc(NC(=O)c3ccc([N+](=O)[O-])cc3)c2C1` (stereo not given), the “activity change, negative = inhibition” value was -24.3% (inactive).
Take `Cc1n[nH]c(=O)n1-c1ccc(Oc2ccccc2)cc1`: the “activity change, negative = inhibition” value was -11% (inactive).
For the compound `CCc1ccccc1NC(=O)c1ccc(F)c(S(=O)(=O)NC2CCCCCC2)c1`, the “activity change, negative = inhibition” value is -4.28% (inactive).
Same read-out and setting: with `COc1ccc(Cl)cc1NC(=O)Cn1c(=O)c2ccccc2n2nncc12` the figure was -26.8% (inactive).
